From the supplement of paper PMC12045047 come the findings set out here.

Counter-ions that a name gives are not always drawn.

The first test relates to primary human airway basal cells (HBEC, luciferase-transduced). Description: proliferation (luciferase bioluminescence) Z score relative to plate mean; higher = more proliferation / more cells, active = 1.96 or more. As to conditions: donor: 1; 0.5 µM; library: ENZO Libraries; 4 days. Here is the method:
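Primary human bronchial epithelial (airway basal) cells from two donors, lentivirally transduced with pHIV-Luc-ZsGreen, were seeded at 2000 cells/well in 384-well plates in FAD medium with ENZO or Prestwick library compounds and cultured for 4 days. Luciferin was then added and bioluminescence was read as a measure of cell number. Relative light units were converted to Z scores against the plate, and the mean of triplicate wells is reported.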
With `C[C@]1(Cn2ccnn2)[C@H](C(=O)O)N2C(=O)C[C@H]2S1(=O)=O` [Tazobactam], the proliferation was 0.216 (inactive).
As to `N=C(N)Nc1ccc(C(=O)Oc2ccc3cc(C(=N)N)ccc3c2)cc1` [Nafamostat mesylate], the proliferation is 0.0117 (inactive).
The same measure, in the same setting: the result for `Cn1cnc2nc(NCCO)nc(NCc3ccccc3)c21` [Iso-olomoucine] reads 0.048 (inactive); that for `CCC(C)[C@H](NS(=O)(=O)c1cccc2ccccc12)C(=O)N[C@H](C=O)Cc1c[nH]c2ccccc12` (stereo not given in full), -0.192 (inactive); that for `CCN1C(=O)C=CC1=O` [N-Ethylmaleimide], 0.0934 (inactive).
On the same count and under the same terms, under `O=c1c(-c2ccc(O)cc2)coc2cc(O)cc(O)c12` [Genistein] stands 0.674 (inactive); under `CCCCCCCCCC(=O)N[C@@H](CCCN=C(N)N)C(=O)N[C@H](C(=O)N[C@@H](CCCCN)C(=O)N[C@@H](CCCN=C(N)N)C(=O)CCl)C(C)C`, 0.21 (inactive).
Same read-out and setting: the result for `CNC(=O)[C@H](Cc1c[nH]c2ccccc12)NC(=O)[C@@H](CC(=O)NO)CC(C)C` reads -0.298 (inactive).
Regarding `COc1cc2ncc(-c3ccccc3)nc2cc1OC`, the proliferation was 2.2 (active).
The same measure, in the same setting: under `O=C(O)c1cc(NCc2cc(O)ccc2O)ccc1O` [2-Hydroxy-5-(25-dihydroxybenzylamino)benzoic acid] stands -0.149 (inactive); under `Nc1ncn([C@H]2C[C@H](O)[C@@H](CO)O2)c(=O)n1` [5-Aza-2'-deoxycytidine], -0.383 (inactive); under `NC(N)=NCCC[C@H](NC(=O)[C@@H]1CCCN1C(=O)[C@H](N)Cc1ccccc1)C(=O)CCl`, 0.533 (inactive).
Same read-out and setting: the result for `O=C[C@@H]1CCCN1C(=O)[C@@H]1CCCN1C(=O)OCc1ccccc1` [Z-Prolyl-prolinal] reads -0.531 (inactive).
Same read-out and setting: under `NCCCC[C@H](N[C@@H](CCc1ccccc1)C(=O)O)C(=O)N1CCC[C@H]1C(=O)O` [Lisinopril] stands -0.405 (inactive).
Turning to `N#CC(C#N)=C(N)/C(C#N)=C/c1cc(O)c(O)c(O)c1`, the proliferation is -0.239 (inactive).
Take `C[C@H](NC(=O)[C@@H]1CCCN1C(=O)[C@@H]1CCCN1C(=O)[C@@H](O)[C@H](N)Cc1ccccc1)C(N)=O` [Apstatin]: the proliferation is -0.513 (inactive).
On the same count and under the same terms, the result for `CC(NC(=O)C(Cc1ccccc1)NC(=O)OCc1ccccc1)C(=O)CF` (stereo not given) reads -0.176 (inactive).
Same read-out and setting: the result for `N[C@H](C(=O)O)[C@@H]1CC(Cl)=NO1` [Acivicin] reads -0.75 (inactive); that for `O=C1Nc2ccc(I)cc2/C1=C/c1cc(Br)c(O)c(Br)c1`, -0.115 (inactive); that for `N#C/C(=C\c1ccc(O)c(O)c1)C(=O)NCc1ccccc1`, 0.366 (inactive).

The same test, now with this note: donor: 1; 5 µM; library: ENZO Libraries; 4 days.
As to `C[C@]1(Cn2ccnn2)[C@H](C(=O)O)N2C(=O)C[C@H]2S1(=O)=O` [Tazobactam], the proliferation was 0.201 (inactive).
Still for that read-out and setting: under `N=C(N)Nc1ccc(C(=O)Oc2ccc3cc(C(=N)N)ccc3c2)cc1` [Nafamostat mesylate] stands -0.0211 (inactive).
Still for that read-out and setting: under `Cn1cnc2nc(NCCO)nc(NCc3ccccc3)c21` [Iso-olomoucine] stands 0.096 (inactive); under `CCC(C)[C@H](NS(=O)(=O)c1cccc2ccccc12)C(=O)N[C@H](C=O)Cc1c[nH]c2ccccc12` (stereo not given in full), -0.56 (inactive).
Same read-out and setting: the result for `CCN1C(=O)C=CC1=O` [N-Ethylmaleimide] reads -0.247 (inactive); that for `O=c1c(-c2ccc(O)cc2)coc2cc(O)cc(O)c12` [Genistein], 2.14 (active).
As for `CCCCCCCCCC(=O)N[C@@H](CCCN=C(N)N)C(=O)N[C@H](C(=O)N[C@@H](CCCCN)C(=O)N[C@@H](CCCN=C(N)N)C(=O)CCl)C(C)C`, the proliferation was 0.0695 (inactive).
On the same count and under the same terms, under `CNC(=O)[C@H](Cc1c[nH]c2ccccc12)NC(=O)[C@@H](CC(=O)NO)CC(C)C` stands -0.522 (inactive); under `COc1cc2ncc(-c3ccccc3)nc2cc1OC`, 2.78 (active); under `O=C(O)c1cc(NCc2cc(O)ccc2O)ccc1O` [2-Hydroxy-5-(25-dihydroxybenzylamino)benzoic acid], -0.503 (inactive).
On the same count and under the same terms, the result for `Nc1ncn([C@H]2C[C@H](O)[C@@H](CO)O2)c(=O)n1` [5-Aza-2'-deoxycytidine] reads -0.302 (inactive); that for `NC(N)=NCCC[C@H](NC(=O)[C@@H]1CCCN1C(=O)[C@H](N)Cc1ccccc1)C(=O)CCl`, -0.142 (inactive); that for `O=C[C@@H]1CCCN1C(=O)[C@@H]1CCCN1C(=O)OCc1ccccc1` [Z-Prolyl-prolinal], -0.515 (inactive).
Still for that read-out and setting: the result for `NCCCC[C@H](N[C@@H](CCc1ccccc1)C(=O)O)C(=O)N1CCC[C@H]1C(=O)O` [Lisinopril] reads 0.0284 (inactive).
As for `N#CC(C#N)=C(N)/C(C#N)=C/c1cc(O)c(O)c(O)c1`, the proliferation is -0.228 (inactive).
On to `C[C@H](NC(=O)[C@@H]1CCCN1C(=O)[C@@H]1CCCN1C(=O)[C@@H](O)[C@H](N)Cc1ccccc1)C(N)=O` [Apstatin], for which the proliferation is -0.193 (inactive).
Regarding `CC(NC(=O)C(Cc1ccccc1)NC(=O)OCc1ccccc1)C(=O)CF` (stereo not given), the proliferation was -0.114 (inactive).
`N[C@H](C(=O)O)[C@@H]1CC(Cl)=NO1` [Acivicin]: the proliferation was -1.56 (inactive).
For `O=C1Nc2ccc(I)cc2/C1=C/c1cc(Br)c(O)c(Br)c1`, the proliferation is -0.66 (inactive).
The same measure, in the same setting: the result for `N#C/C(=C\c1ccc(O)c(O)c1)C(=O)NCc1ccccc1` reads -0.179 (inactive).
